Inconclusive results are not listed. Calls of active or inactive are those of the source. How the source made its calls: active means hit-call score of the fitted dose curve at least 0.9, where 1 is the maximum; inconclusive means response in the unintended direction; inactive means score below 0.9.

In this test the test system is frog Glucocorticoid Receptor (GR), gene 397897. Nature of the test: ATG_frGR_EcoTox2: Attagene TRANS-FACTORIAL EcoTox-2 HepG2 Assay for frog Glucocorticoid Receptor (GR). As for the experimental part: ATG_EcoTox2 is a cell-based, multiplexed assay created by modifying the existing Attagene TRANS-FACTORIAL system to include a panel of nuclear receptors from some or all the following species: human (Homo sapiens), african clawed frog (Xenopus laevis), rainbow trout (Oncorhynchus mykiss), japanese medaka (Oryzias latipes), and zebrafish (Danio rerio). The ECOTOX2-FACTORIAL format uses HepG2, a human liver cell line, with measurements taken at 24 hours after chemical dosing in a 24-well plate. ATG_frGR_EcoTox2 is one of 29 assay components calculated in the ATG_EcoTox2 assay. It is designed to make measurements of mRNA induction, a form of inducible reporter, as detected with fluorescence intensity signals by Reverse transcription polymerase chain reaction (RT-PCR) and Capillary electrophoresis technology.The assay endpoint ATG_frGR_EcoTox2 was analyzed in the positive analysis fitting direction relative to DMSO as the negative control and baseline of activity. Using a type of inducible reporter, measures of mRNA for gain-of-signal activity can be used to understand the reporter gene at the transcription factor-level as they relate to the gene for glucocorticoid receptor. Furthermore, this assay endpoint can be referred to as a primary readout, because this assay has produced multiple assay endpoints where this one serves a reporter gene function. […]
Human liver HepG2 cells are transiently transfected with multiple reporter transcription units (MRTUs) in 6-well plates using FuGene 6 reagent (Roche; 3 ml FuGene/1 mg DNA). […] A major difference between the CIS and TRANS system is that in CIS activities of endogenous TFs are measured, whereas the TRANS assay evaluates changes in activities of exogenous, chimeric NR-Gal4 proteins. […] The fragments were purified using Qiaquick PCR columns (Qiagen), analyzed on an ABI 3130xL genetic analyzer (Applied Biosystems) with peak positions identified by using a set of X-rhodamine (ROX)-labeled MapMarker1000 molecular weight standards (BioVentures). […]
`CCCCOCN(C(=O)CCl)c1c(CC)cccc1CC`: the result was inactive. On to `O=P(Oc1ccccc1)(Oc1ccccc1)Oc1ccccc1`, for which the outcome was inactive. With `O=S(=O)(O)C(F)(F)C(F)(F)C(F)(F)C(F)(F)C(F)(F)C(F)(F)F` the entry was “inactive”.

The record behind these values is PubChem BioAssay AID2284330 (EPA ToxCast).
